Reference: PubChem BioAssay (NCI)
The panel holds about 83,000 compounds, 20% with a hit somewhere; the sample as a whole holds those more often.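 Assay: single dose, 48 h. Readout: percent growth (0 = no net growth; negative = cell death). Active: <10.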 Activity calls are given as the source filed them.

Legend:
Experiment in all cases: NCI-60 one-dose screen, 48 h (100 = growth as untreated, 0 = no growth, -100 = all killed)
Settings in all cases: 10 µM unless noted
NCI-H23 lung = tested on: NCI-H23 lung
NCI-H226 lung = tested on: NCI-H226 lung
NCI-H322M lung = tested on: NCI-H322M lung
HOP-62 NSCLC = tested on: HOP-62 NSCLC
NCI-H460 lung = tested on: NCI-H460 lung
HOP-92 NSCLC = tested on: HOP-92 NSCLC
NCI-H522 lung = tested on: NCI-H522 lung
A549/ATCC NSCLC = tested on: A549/ATCC NSCLC
786-0 renal = tested on: 786-0 renal
COLO 205 colon = tested on: COLO 205 colon

Measured: growth

O=C(N/N=C/c1cc(Cl)ccc1O)c1ccccc1Nc1ccnc(C(F)(F)F)c1
inactive: NCI-H23 lung 37.9% | NCI-H322M lung 19.9% | HOP-62 NSCLC 30.4% | HOP-92 NSCLC 14% | NCI-H522 lung 50.9% | A549/ATCC NSCLC 54.4% | 786-0 renal 27.2% | COLO 205 colon 14.1%
active: NCI-H226 lung -1.12% | NCI-H460 lung 4.73%

O=c1c2ccccc2c(=O)c2c1sc1c(=O)c3ccc(O)cc3c(=O)c12
active: NCI-H23 lung -38.8% | NCI-H226 lung -91.3% | NCI-H322M lung -95.9% | HOP-62 NSCLC -78.8% | NCI-H460 lung -73.1% | HOP-92 NSCLC -24.9% | NCI-H522 lung -64.5% | A549/ATCC NSCLC -55.1% | 786-0 renal -52.7% | COLO 205 colon -82.5%

COc1ccc(C(=O)Cn2c(C(=O)c3ccc(OC)cc3)nc3ccccc32)cc1
inactive: NCI-H23 lung 50.5% | NCI-H226 lung 37.4% | NCI-H322M lung 76.6% | HOP-62 NSCLC 37.8% | NCI-H460 lung 10.5% | HOP-92 NSCLC 45.2% | A549/ATCC NSCLC 41.3% | 786-0 renal 36.3% | COLO 205 colon 38.8%
active: NCI-H522 lung -27.7%

Nc1nc(N)c2c(n1)NC(c1cccc(Nc3ccnc4cc(C(F)(F)F)ccc34)c1)CC(c1ccc(Br)cc1)=N2 (stereo not given)
inactive: NCI-H23 lung 66.3% | NCI-H226 lung 93.9% | NCI-H322M lung 96.1% | HOP-62 NSCLC 58.2% | NCI-H460 lung 29.9% | HOP-92 NSCLC 42.8% | NCI-H522 lung 48.8% | A549/ATCC NSCLC 45.9% | 786-0 renal 68.9% | COLO 205 colon 34%

NC(=O)c1c(NC(=O)c2cccc(C(F)(F)F)c2)sc2c1CCC(=O)C2
inactive: NCI-H226 lung 34.2% | NCI-H322M lung 61.6% | HOP-62 NSCLC 28.2% | A549/ATCC NSCLC 17% | 786-0 renal 17.8%
active: NCI-H23 lung -2.9% | NCI-H460 lung 5.67% | HOP-92 NSCLC -45.1% | NCI-H522 lung -37.6% | COLO 205 colon -51.2%

CCN1C2CCC1/C(=C\c1ccc(F)cc1)C(=O)/C2=C/c1ccc(F)cc1
inactive: NCI-H23 lung 29.2% | NCI-H226 lung 51.6% | NCI-H322M lung 42.9% | HOP-62 NSCLC 46% | NCI-H460 lung 46.4% | HOP-92 NSCLC 38.1% | NCI-H522 lung 36.7% | A549/ATCC NSCLC 52.6% | 786-0 renal 42.5% | COLO 205 colon 20.7%

O=C(O)COc1ccc(Cl)c(Cl)c1
inactive: NCI-H23 lung 99% | NCI-H226 lung 94.1% | NCI-H322M lung 120% | HOP-62 NSCLC 100% | NCI-H460 lung 109% | HOP-92 NSCLC 90.2% | NCI-H522 lung 102% | A549/ATCC NSCLC 107% | 786-0 renal 104% | COLO 205 colon 115%

Nc1c(C(=O)Nc2cccc(Cl)c2)sc2nc3c(cc12)CCCC3
inactive: NCI-H23 lung 103% | NCI-H226 lung 83.6% | NCI-H322M lung 108% | HOP-62 NSCLC 91.8% | NCI-H460 lung 100% | HOP-92 NSCLC 82.7% | NCI-H522 lung 80.3% | A549/ATCC NSCLC 81.7% | 786-0 renal 89% | COLO 205 colon 92.2%

CN1CCN(CCOc2ccc(-c3cnc4c(-c5cccc(F)c5F)cnn4c3)cc2)CC1
active: NCI-H460 lung -55.9% | A549/ATCC NSCLC -7.4% | 786-0 renal -61.4%
inactive: NCI-H23 lung 35.9% | NCI-H226 lung 97.9% | NCI-H322M lung 96% | HOP-62 NSCLC 106% | HOP-92 NSCLC 100% | NCI-H522 lung 88.6% | COLO 205 colon 87.6%

C#COc1cccc(Nc2ncnc3cc(NC(=O)[C@@H](C)Cl)ccc23)c1
active: HOP-62 NSCLC 7.46% [6.25 µM] | NCI-H460 lung 6.36% [6.25 µM] | NCI-H522 lung -34.7% [6.25 µM] | A549/ATCC NSCLC 6.69% [6.25 µM] | COLO 205 colon 3.72% [6.25 µM]
inactive: NCI-H23 lung 22.8% [6.25 µM] | NCI-H226 lung 41.4% [6.25 µM] | NCI-H322M lung 38.9% [6.25 µM] | HOP-92 NSCLC 57.5% [6.25 µM] | 786-0 renal 17% [6.25 µM]

CCN(CC)CCN1C(=O)c2cccc3c(/C=C/CN4C(=O)c5cccc6cccc(c56)C4=O)ccc(c23)C1=O
inactive: NCI-H23 lung 98.1% | NCI-H226 lung 92.7% | NCI-H322M lung 97.4% | HOP-62 NSCLC 89.5% | NCI-H460 lung 98.7% | HOP-92 NSCLC 88.1% | NCI-H522 lung 97.9% | A549/ATCC NSCLC 98.8% | COLO 205 colon 80.7%
active: 786-0 renal -9.45%

O=C(N/N=C\c1ccccc1S(=O)(=O)O)N/N=C/c1ccccc1S(=O)(=O)O
inactive: NCI-H23 lung 102% | NCI-H226 lung 105% | NCI-H322M lung 99.3% | HOP-62 NSCLC 101% | NCI-H460 lung 98.5% | HOP-92 NSCLC 96.8% | NCI-H522 lung 98.5% | A549/ATCC NSCLC 97.9% | 786-0 renal 95% | COLO 205 colon 106%

CC(C)(C)n1cc(-c2ccnc(NCCCNS(=O)(=O)c3cccc4ccccc34)c2)c(-c2cccc(F)c2)n1
inactive: NCI-H23 lung 68.3% | NCI-H226 lung 85.6% | NCI-H322M lung 92.9% | HOP-62 NSCLC 92.2% | NCI-H460 lung 73.3% | HOP-92 NSCLC 46.8% | NCI-H522 lung 80.5% | A549/ATCC NSCLC 73.4% | 786-0 renal 71.2% | COLO 205 colon 68.8%

COc1cc(/C=C/C(=O)/C=C(O)/C=C/c2ccc(OC(=O)C34CC5CC(CC(C5)C3)C4)c(OC)c2)ccc1OC(=O)C12CC3CC(CC(C3)C1)C2
inactive: NCI-H23 lung 103% | NCI-H226 lung 93.6% | NCI-H322M lung 102% | HOP-62 NSCLC 99.1% | NCI-H460 lung 108% | HOP-92 NSCLC 110% | NCI-H522 lung 94.8% | A549/ATCC NSCLC 103% | 786-0 renal 105% | COLO 205 colon 112%

Fc1cc(Nc2ccc3c(OCCCN4CCOCC4)cccc3n2)ccc1Cl
inactive: NCI-H23 lung 61.1% | NCI-H226 lung 68.8% | NCI-H322M lung 45.3% | HOP-62 NSCLC 39.2% | NCI-H460 lung 21.1% | HOP-92 NSCLC 27.3% | A549/ATCC NSCLC 25.7%
active: NCI-H522 lung -15.5% | 786-0 renal 1.04% | COLO 205 colon -50.2%

Clc1ccc(-c2cc(-c3ccccc3)nc(NCCNc3ccnc4cc(Cl)ccc34)n2)cc1
active: NCI-H460 lung -51.6% | NCI-H522 lung -35.9% | 786-0 renal -90.9% | COLO 205 colon -81.2%
inactive: NCI-H23 lung 74.3% | NCI-H226 lung 78.5% | NCI-H322M lung 44.6% | HOP-62 NSCLC 81.2% | HOP-92 NSCLC 31.8% | A549/ATCC NSCLC 36.3%

COc1cc(/C=N/Nc2ccc(Br)cc2)cc(OC)c1OC
inactive: NCI-H23 lung 75.8% | NCI-H226 lung 80.1% | NCI-H322M lung 66.3% | HOP-62 NSCLC 93.1% | NCI-H460 lung 31.1% | HOP-92 NSCLC 98.2% | NCI-H522 lung 39.8% | A549/ATCC NSCLC 54.9% | 786-0 renal 77.8% | COLO 205 colon 86.9%

CCN(CC)Cc1cc(Nc2ccnc3cc(Cl)ccc23)ccc1O
inactive: NCI-H23 lung 99.2% | NCI-H226 lung 105% | NCI-H322M lung 89.7% | HOP-62 NSCLC 89.4% | NCI-H460 lung 96.8% | HOP-92 NSCLC 88.5% | NCI-H522 lung 91.2% | A549/ATCC NSCLC 107% | 786-0 renal 96.8% | COLO 205 colon 81.5%

COc1ccc(C[n+]2c3ccccc3n3c4ccc(N)cc4ccc32)c(OC)c1OC
inactive: NCI-H23 lung 48.9% | NCI-H226 lung 61.4% | NCI-H322M lung 102% | HOP-62 NSCLC 52.9% | NCI-H460 lung 73.6% | NCI-H522 lung 11% | A549/ATCC NSCLC 63% | 786-0 renal 75.9% | COLO 205 colon 15.5%
active: HOP-92 NSCLC -0.227%

COc1cccc(Nc2ncnc3cc(NC(=O)CCl)ccc23)c1
inactive: NCI-H322M lung 37.5%
active: NCI-H23 lung -50.9% | NCI-H226 lung -48.3% | HOP-62 NSCLC -89.8% | NCI-H460 lung -72.7% | HOP-92 NSCLC -74.8% | NCI-H522 lung -77.4% | A549/ATCC NSCLC -27.7% | 786-0 renal -89.7% | COLO 205 colon -90%

COc1cc(OC)c(/C=C/C(=O)c2c(O)cc(OC)c(C3CCN(C)CC3)c2OC)c(OC)c1
active: NCI-H23 lung -58.8% | NCI-H226 lung -47.7% | NCI-H322M lung -15.8% | HOP-62 NSCLC -96.2% | NCI-H460 lung -75% | HOP-92 NSCLC -12.2% | NCI-H522 lung -80% | A549/ATCC NSCLC -60.7% | 786-0 renal -97.7% | COLO 205 colon -96.7%

CCCCCCCCCCCCCCCCCC1=NC(C)(C)CN1CC(C)O (stereo not given)
inactive: NCI-H23 lung 84.8% | NCI-H226 lung 102% | NCI-H322M lung 71.4% | HOP-62 NSCLC 85.2% | HOP-92 NSCLC 43.6% | NCI-H522 lung 25.8% | A549/ATCC NSCLC 19.1% | 786-0 renal 83.9% | COLO 205 colon 34%
active: NCI-H460 lung 4.24%

O=c1ccc(=O)n(-c2nc(-c3ccc([N+](=O)[O-])cc3)cs2)[nH]1
inactive: NCI-H23 lung 90.7% | NCI-H226 lung 96.3% | NCI-H322M lung 104% | HOP-62 NSCLC 107% | NCI-H460 lung 102% | HOP-92 NSCLC 103% | NCI-H522 lung 95.8% | A549/ATCC NSCLC 88.9% | 786-0 renal 81.3% | COLO 205 colon 105%

CCCCCN(CCCCC)CC(O)c1cc(C)c2ccc3cc(C(C)C)ccc3c2c1 (stereo not given)
inactive: NCI-H226 lung 78.9% | NCI-H322M lung 76.7% | HOP-62 NSCLC 20%
active: NCI-H23 lung -52.1% | NCI-H460 lung 6.03% | HOP-92 NSCLC -43.6% | NCI-H522 lung -62.4% | A549/ATCC NSCLC 3.86% | 786-0 renal -80.5% | COLO 205 colon -14.9%

CCO/C=N/C1=C(C#N)C(c2ccc(F)cc2)c2sc3c(F)cccc3c2O1 (stereo not given)
active: NCI-H522 lung -22%
inactive: NCI-H23 lung 61.2% | NCI-H226 lung 67.8% | NCI-H322M lung 65.4% | HOP-62 NSCLC 50.9% | NCI-H460 lung 16.3% | HOP-92 NSCLC 58.8% | A549/ATCC NSCLC 40.6% | 786-0 renal 35.2% | COLO 205 colon 78.3%

COc1cccc(CNc2c3ccccc3nc3ccccc23)c1
active: COLO 205 colon 9.63%
inactive: NCI-H23 lung 37.3% | NCI-H226 lung 48.1% | NCI-H322M lung 44% | HOP-62 NSCLC 46.5% | NCI-H460 lung 10% | HOP-92 NSCLC 25.5% | NCI-H522 lung 61.7% | A549/ATCC NSCLC 30.2% | 786-0 renal 37.3%
